Test results reported in PubChem BioAssay (Tox21).
Records with an inconclusive call do not appear. Unmarked numbers belong to inactive results. Active and inactive are the calls of the source. The call rests on the fitted dose curve; in most records, active means well fitted cell-killing curve with a large enough effect in the repeat runs; inconclusive means weak or mixed curves; inactive means no such curve, though single readings can be large or run the other way.

Experiment: qHTS assay for identifying genotoxic compounds that show differential cytotoxicity against isogenic chicken DT40 cell lines with known DNA damage response pathways - Rad54/Ku70 mutant cell line (AID 743015); further: nearly all actives have a fitted effect of over 60% in size; further: potency means the concentration at half of the fitted maximal effect
Settings: DT40 Rad54/Ku70 mutant viability, CellTiter-Glo, 40 h; series mostly up to 66.8 µM; activity change, negative = cytotoxicity: at the top concentration
On the % scale 0 is the no-effect control and ±100 the full control effect.

Compound	activity change, negative = cytotoxicity	Potency
CC(CCl)OC(C)CCl (stereo unspecified)	5.67%	–
CCCCCCC/C=C/C=O	–	43.3 µM (active)
Oc1ccc(Oc2ccccc2)cc1	–	36.6 µM (active)
FC(F)(Cl)C(F)(Cl)Cl	0.413%	–
O=C(Nc1ccccc1)c1cc([N+](=O)[O-])ccc1Cl	–	68.6 µM (active)
O=C(Cl)c1ccc(F)c(Cl)c1	0.259%	–
CC(=O)CC/C=C(\C)CC/C=C(\C)CC/C=C(\C)CCC=C(C)C	-0.0183%	–
CCOc1ccc2c(c1)C(C)CC(C)(C)N2 (stereo unspecified)	–	48.6 µM (active)
CCCC1CCOC(C)S1 (stereo unspecified)	-9.05%	–
Cc1c(Nc2ncccc2C(=O)O)cccc1C(F)(F)F	–	11.4 µM (active)
C[C@@H](O)[C@H]1C(=O)N2C(C(=O)O)=C(S[C@@H]3CN[C@H](CNS(N)(=O)=O)C3)[C@H](C)[C@H]12	8.21%	–
CCCCCCOC(=O)c1ccccc1	–	61.1 µM (active)
CCCCOC(=O)CC#N	16.6% [at 95.1 µM]	–
Nc1ccccc1Nc1ccccc1	–	15.4 µM (active)
Cc1cc(SC2=C(O)C[C@@](CCc3ccc(N)cc3)(C(C)C)OC2=O)c(C(C)(C)C)cc1CO	-24.5%	–
CCN(CCCCOC(=O)c1ccc(OC)c(OC)c1)C(C)Cc1ccc(OC)cc1 (stereo unspecified)	-9.95% [at 30.7 µM]	–
COc1cc(CNC(=O)CCCC/C=C/C(C)C)ccc1O	-2.47%	–
CC/C=C/CCO	-25.9% [at 95.1 µM]	–
C=CC(C)(O)CC/C=C(/C)CCC=C(C)C (stereo unspecified)	–	61.1 µM (active)
O=C(O)c1ccccc1-n1cc(C(=O)O)c(=O)c2cc(Nc3c(F)cc(F)cc3Cl)c(Cl)cc21	-4.76%	–
O=Cc1ccc([N+](=O)[O-])cc1	–	48.9 µM (active)
CC(C)(Cc1c[nH]c2ccccc12)NCC(O)COc1ccccc1C#N (stereo unspecified)	–	16.8 µM (active)
CCc1c(C)[nH]c2c1C(=O)C(CN1CCOCC1)CC2 (stereo unspecified)	-6.47% [at 30.7 µM]	–
CCOc1ccc(NC(C)=O)cc1N	6.6% [at 95.1 µM]	–
CCCCCCCCCCCCCCCCC(=O)O	0.0242%	–
CC(=O)c1cccnc1	14.2%	–
CCC[Si](OC)(OC)OC	-0.9%	–

Experiment: qHTS assay to identify small molecule antagonists of the androgen receptor (AR) signaling pathway - cell viability counter screen (AID 743033; further: nearly all actives have a fitted effect of over 45% in size)
Settings: AR-bla HEK293 viability, CellTiter-Glo luminescence, 16 h; series mostly up to 58.5 µM; activity change, negative = cytotoxicity: at the top concentration

Compound	activity change, negative = cytotoxicity	Potency
CC(CCl)OC(C)CCl (stereo unspecified)	-2.65%	–
CCCCCCC/C=C/C=O	-11.8%	–
Oc1ccc(Oc2ccccc2)cc1	-9.12%	–
FC(F)(Cl)C(F)(Cl)Cl	0.978%	–
CCC(C)C1N=C(C)C(C)S1 (stereo unspecified)	-6.35%	–
O=C(Nc1ccccc1)c1cc([N+](=O)[O-])ccc1Cl	-3.49%	–
O=C(Cl)c1ccc(F)c(Cl)c1	5.54%	–
CCOc1ccc2c(c1)C(C)CC(C)(C)N2 (stereo unspecified)	-9.59%	–
CCCC1CCOC(C)S1 (stereo unspecified)	11.7%	–
O=C(OCCCCCOC(=O)c1ccccc1)c1ccccc1	0.0576%	–
Cc1c(Nc2ncccc2C(=O)O)cccc1C(F)(F)F	-23% [at 27 µM]	–
O=C(O)c1ccc2c(c1)nc(C(=O)NC1CCN(C3CC3)CC1)n2Cc1cc(-c2ccc(Cl)s2)on1	0.971% [at 27 µM]	–
C[C@@H](O)[C@H]1C(=O)N2C(C(=O)O)=C(S[C@@H]3CN[C@H](CNS(N)(=O)=O)C3)[C@H](C)[C@H]12	9.2%	–
CCCCOC(=O)CC#N	-4.48% [at 78.9 µM]	–
Cc1cc(SC2=C(O)C[C@@](CCc3ccc(N)cc3)(C(C)C)OC2=O)c(C(C)(C)C)cc1CO	0.647%	–
COC=O	-27.8% [at 7.04 µM]	–
CCN(CCCCOC(=O)c1ccc(OC)c(OC)c1)C(C)Cc1ccc(OC)cc1 (stereo unspecified)	1.29% [at 27 µM]	–
COc1cc(CNC(=O)CCCC/C=C/C(C)C)ccc1O	–	inactive
CC/C=C/CCO	-11.1% [at 78.9 µM]	–
Clc1ccccc1-c1nc(-c2ccncc2)no1	-3.08%	–
O=C(O)c1ccccc1-n1cc(C(=O)O)c(=O)c2cc(Nc3c(F)cc(F)cc3Cl)c(Cl)cc21	7.25%	–
O=Cc1ccc([N+](=O)[O-])cc1	0.224% [at 78.9 µM]	–
CC(C)(Cc1c[nH]c2ccccc12)NCC(O)COc1ccccc1C#N (stereo unspecified)	-3.26%	–
CCc1c(C)[nH]c2c1C(=O)C(CN1CCOCC1)CC2 (stereo unspecified)	-11.5% [at 27 µM]	–
CCOc1ccc(NC(C)=O)cc1N	-2.84% [at 78.9 µM]	–
COc1ccc(C(=O)c2ccc(C)cc2)c(O)c1	–	inactive
C=C(C)C(=O)OCCCCCCCCCCOC(=O)C(=C)C	0.344%	–
CC(=O)c1cccnc1	1.3%	–
CCC[Si](OC)(OC)OC	12.3%	–
